The source made the active and inactive calls. The calls were made as follows: active = hit-call score of the fitted dose curve at least 0.9, where 1 is the maximum; inactive = score below 0.9.
Tests used:
[1] = read-out: flavin-containing dimethylaniline monooxygenases 3 (FMO3), FMO3 (gene 2328); assay: LTEA_HepaRG_FMO3: Life Technologies and Expression Analysis (LTEA) Assay for flavin-containing dimethylaniline monooxygenases 3 (FMO3) using HepaRG (AID 2283453); conditions: mRNA level, 48 h; actives raise or lower the signal;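 as to AC50: differentiated human HepaRG liver cells in serum-free induction medium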
Procedure, shortened: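 FMO3 transcript quantified by TaqMan qRT-PCR against three housekeeping genes after 48 h chemical exposure of HepaRG cells. Eight-point half-log series, top 100 uM, 0.5% DMSO vehicle; phenobarbital 1mM induction control; up- or down-regulation fitted.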

[2] = read-out: Cytochrome P450 (CYP1A1), CYP1A1 (gene 1543); assay: LTEA_HepaRG_CYP1A1: Life Technologies and Expression Analysis (LTEA) Assay for Cytochrome P450 (CYP1A1) using HepaRG (AID 2283454); conditions: mRNA level, 48 h; actives raise or lower the signal
Procedure, shortened: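 qRT-PCR read-out: CYP1A1 transcript normalized to three housekeeping genes, fitted bidirectionally against 0.5% DMSO vehicle baseline. Human HepaRG cells, 48 h chemical exposure, 8-point half-log series topping at 100 uM.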

[3] = read-out: CFLAR gene, CFLAR (gene 8837); assay: LTEA_HepaRG_CFLAR: Life Technologies and Expression Analysis (LTEA) Assay for CFLAR gene using HepaRG (AID 2283455); conditions: mRNA level, 48 h; actives raise or lower the signal
Procedure, shortened: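 qRT-PCR read-out (Fluidigm/TaqMan) of CFLAR mRNA, normalized to three housekeeping genes, in differentiated human HepaRG cells after 48 h chemical exposure; 8-point half-log series from 100 uM in 0.5% DMSO; bidirectional curve fitting versus DMSO.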

[4] = read-out: Forkhead box O1 (FOXO1), FOXO1 (gene 2308); assay: LTEA_HepaRG_FOXO1: Life Technologies and Expression Analysis (LTEA) Assay for Forkhead box O1 (FOXO1) using HepaRG (AID 2283456); conditions: mRNA level, 48 h; actives raise or lower the signal
Procedure, shortened: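 HepaRG, 48 h exposure, 8-pt half-log series from 100 uM in 0.5% DMSO, duplicates; Fluidigm qRT-PCR mRNA, housekeeping-normalised; bidirectional fit vs DMSO baseline.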

[5] = CEETOX_H295R_TESTO: CeeTox H295R High-throughput Steroidogenesis Assay for Testosterone (TESTO) (AID 2283457); conditions: actives raise or lower the signal
Procedure, shortened: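 Readout: testosterone quantified by HPLC-MS/MS (C18, ESI positive) after MTBE liquid-liquid extraction of culture medium. Cells were H295R, 48 h chemical exposure per OECD 456 with modifications. Gain or loss of signal fitted relative to DMSO.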

[6] = read-out: growth arrest and DNA damage 45 (GADD45A), GADD45A (gene 1647); assay: LTEA_HepaRG_GADD45A: Life Technologies and Expression Analysis (LTEA) Assay for growth arrest and DNA damage 45 (GADD45A) using HepaRG (AID 2283458); conditions: mRNA level, 48 h; actives raise or lower the signal
Procedure, shortened: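 GADD45A expression was measured by TaqMan qRT-PCR against three housekeeping genes (ACTB, GAPDH, POLR2A) after 48 h treatment of HepaRG cells. Eight-point half-log series up to 100 uM in 0.5% DMSO, run in duplicate.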

[7] = read-out: Forkhead box O3 (FOXO3), FOXO3 (gene 2309); assay: LTEA_HepaRG_FOXO3: Life Technologies and Expression Analysis (LTEA) Assay for Forkhead box O3 (FOXO3) using HepaRG (AID 2283459); conditions: mRNA level, 48 h; actives raise or lower the signal
Procedure, shortened: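 qRT-PCR readout of FOXO3 transcript, normalized to three housekeeping genes (ACTB, GAPDH, POLR2A); gain or loss fitted against 0.5% DMSO vehicle. HepaRG cells, 48 h chemical exposure, 8-point half-log series, top 100 uM.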

[8] = read-out: growth arrest and DNA damage 45 (GADD45B), GADD45B (gene 4616); assay: LTEA_HepaRG_GADD45B: Life Technologies and Expression Analysis (LTEA) Assay for growth arrest and DNA damage 45 (GADD45B) using HepaRG (AID 2283461); conditions: mRNA level, 48 h; actives raise or lower the signal
Procedure, shortened: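 qRT-PCR read-out (Fluidigm TaqMan, housekeeping-normalized) of mRNA change in human HepaRG cells after 48 h chemical exposure; 8-point curve, top 100 uM, half-log steps, 0.5% DMSO vehicle; gain or loss fitted relative to DMSO baseline.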

[9] = read-out: ABC Transporter (ABCC3), ABCC3 (gene 8714); assay: LTEA_HepaRG_ABCC3: Life Technologies and Expression Analysis (LTEA) Assay for ABC Transporter (ABCC3) using HepaRG (AID 2283462); conditions: mRNA level, 48 h; actives raise or lower the signal
Procedure, shortened: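 qRT-PCR read-out of ABCC3 transcript, normalized to three housekeeping genes (ACTB, GAPDH, POLR2A), after 48 h chemical exposure of human HepaRG cells. Eight half-log concentrations, highest 100 uM, in 0.5% DMSO; gain or loss fitted relative to DMSO baseline.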

[10] = read-out: ABC Transporter (ABCB1), ABCB1 (gene 5243); assay: LTEA_HepaRG_ABCB1: Life Technologies and Expression Analysis (LTEA) Assay for ABC Transporter (ABCB1) using HepaRG (AID 2283460); conditions: mRNA level, 48 h; actives raise or lower the signal
Procedure, shortened: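 HepaRG, 48 h exposure, 8-pt half-log series from 100 uM, 0.5% DMSO vehicle, duplicates. Readout: ABCB1 transcript by Fluidigm TaqMan qRT-PCR, housekeeping-normalized; bidirectional curve fit vs DMSO baseline.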

Measured: AC50

COc1cc2c(c(OC)c1OC)-c1ccc(OC)c(=O)cc1[C@@H](NC(C)=O)CC2
active: [1] 0.0477 µM | [2] 0.0575 µM | [3] 0.0663 µM | [4] 0.0309 µM | [9] 0.196 µM
inactive: [5] | [6] | [7] | [8]

CCn1nc(C)c2c1C(=O)NCC(c1ccc(O)cc1)=N2
active: [2] 40 µM
not listed: [5]
inactive: all other assays above

Cc1ccc(S(=O)(=O)NC(=O)NN2CCCCCC2)cc1
not listed: [2] | [5] | [10]
inactive: all other assays above

C=CN1CCCC1=O
active: [2] 50 µM
not listed: [5] | [10]
inactive: all other assays above

CCCc1ccccc1
not listed: [5] | [10]
inactive: all other assays above

CC(C)c1nnc2ccc(-c3ocnc3-c3cc(F)ccc3F)cn12
active: [1] 63.6 µM | [2] 29.9 µM | [9] 50 µM
not listed: [5] | [10]
inactive: all other assays above

OCCNCCO
not listed: [5] | [10]
inactive: all other assays above

O=C(NO)C1(NS(=O)(=O)c2ccc(Oc3ccc(F)cc3)cc2)CCOCC1
active: [1] 76.5 µM | [9] 80.1 µM
not listed: [5] | [10]
inactive: all other assays above

CCCC(CCC)C(=O)O
active: [2] 64.3 µM
not listed: [5] | [10]
inactive: all other assays above

O=S1(=O)CCCO1
not listed: [5] | [10]
inactive: all other assays above

OCc1c[nH]c2ccccc12
inactive: [5]

CCCCOC(=O)c1ccccc1
not listed: [5] | [10]
inactive: all other assays above

OCc1ccccc1
not listed: [5] | [10]
inactive: all other assays above

Cn1c(=O)c2[nH]cnc2n(C)c1=O
not listed: [5] | [10]
inactive: all other assays above

O=c1[nH]cnc2c1ncn2[C@H]1CC[C@@H](CO)O1
not listed: [5] | [10]
inactive: all other assays above

Nc1ccn([C@@H]2O[C@H](CO)[C@@H](O)[C@@H]2O)c(=O)n1
active: [2] 77.3 µM
not listed: [5] | [10]
inactive: all other assays above

NNC(=O)c1ccncc1
active: [2] 22 µM
not listed: [5] | [10]
inactive: all other assays above

CCCCCCCC1CCC(=O)O1 (stereo not drawn)
not listed: [2] | [5] | [10]
inactive: all other assays above

CCCCCCCCCC
active: [2] 50 µM
not listed: [5] | [10]
inactive: all other assays above

CCCCCCCCN(C)C
not listed: [5] | [10]
inactive: all other assays above

O=C(O)[C@H](O)[C@@H](O)C(=O)O
not listed: [2] | [5] | [10]
inactive: all other assays above

COCc1nnc(-c2ccc[n+]([O-])c2)n1-c1c(Cl)c(Cl)cc2[nH]c(=O)c(=O)[nH]c12
active: [2] 50 µM
not listed: [5] | [10]
inactive: all other assays above

CCCCCCCCCCCCCCCCOS(=O)(=O)O
active: [2] 14.9 µM
not listed: [5] | [10]
inactive: all other assays above

c1ccc2ncccc2c1
active: [2] 83.2 µM
not listed: [5] | [10]
inactive: all other assays above

OCC(CO)(CO)CO
not listed: [5] | [10]
inactive: all other assays above

NC(=O)N1c2ccccc2C=Cc2ccccc21
not listed: [5] | [10]
inactive: all other assays above

NC(=O)NN=Cc1ccc([N+](=O)[O-])o1
active: [2] 50 µM
not listed: [5] | [10]
inactive: all other assays above

c1ccc(C(O[C@@H]2CCCN(CCc3ccc4c(c3)OCO4)C2)c2ccccc2)cc1
inactive: [3] | [4]
active: [1] 70 µM | [2] 13.2 µM | [6] 89.2 µM | [7] 10.2 µM | [8] 81.1 µM | [9] 30.1 µM

O=C1CN(N=Cc2ccc([N+](=O)[O-])o2)C(=O)N1
active: [1] 73 µM | [6] 80.7 µM
not listed: [5] | [10]
inactive: all other assays above

CCCCN1C(=O)[C@@H]([C@H](O)C2CCCCC2)NC(=O)C12CCN(Cc1ccc(Oc3ccc(C(=O)O)cc3)cc1)CC2
inactive: [6]
active: [1] 3.54 µM | [2] 2.16 µM | [3] 2.28 µM | [4] 6.4 µM | [7] 4.14 µM | [8] 21.5 µM | [9] 4.37 µM

CC(C)CCCCCCOC(=O)C1CCCCC1C(=O)OCCCCCCC(C)C (stereo not drawn)
active: [2] 75.6 µM | [6] 0.00316 µM
not listed: [5] | [10]
inactive: all other assays above

O=C(O)c1cccc(C[C@@H]2COc3ccc(OCc4nc5cc(F)ccc5s4)cc3[C@@H]2O)c1
active: [2] 33.4 µM | [9] 79.3 µM
not listed: [5] | [10]
inactive: all other assays above

CCOc1ccc2[nH]cc(C(=O)NCc3ccccc3)c(=O)c2n1
active: [1] 79.6 µM | [2] 34 µM
not listed: [5] | [10]
inactive: all other assays above

CCOC(N)=O
active: [2] 50 µM
not listed: [5] | [10]
inactive: all other assays above

Cc1ncc([C@@H](CCCCCCc2ccc3c(n2)NCCC3)CC(=O)O)cn1
active: [2] 50 µM
not listed: [5] | [10]
inactive: all other assays above

COS(C)(=O)=O
not listed: [5] | [10]
inactive: all other assays above

OCCOCCOCCO
active: [2] 84.1 µM
not listed: [5] | [10]
inactive: all other assays above

— PubChem BioAssay (EPA / NIEHS)
